About 64,000 (15%) of roughly 420,000 compounds were called active. Inconclusive results (about 27%) are left out. The call rests on the fitted dose curve; in most records, active means well fitted inhibition curve with a large enough effect; inconclusive means small, poorly fitted or top-dose-only effect; inactive means flat fitted curve, though single readings scatter. Only a sample is shown. Where a call stands in place of a potency, no number is given. Peptide text beside a SMILES is read from it.
Potency means the concentration at half of the fitted maximal effect.

A short description of this test: qHTS for Inhibitors of human tyrosyl-DNA phosphodiesterase 1 (TDP1): qHTS in cells in absence of CPT. Further: nearly all actives have a fitted effect of over 55% in size. Particulars: DT40 Tdp1-/- hTDP1 cells, no CPT, ATP luminescence, 48 h; activity change, negative = growth inhibition: at 46.2 µM (top of the series). In outline:
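Readout: luminescence from CellTiter-Glo after 30 min in the dark at RT. Cells: DT40 Tdp1-/- with stable hTDP1, 400/well. Exposure: compounds alone, ≥48 hr, 37 °C.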
Background: qHTS replaces the single test concentration by a dilution series.
Turning to `O=S(=O)(c1ccc(-c2ccccc2)cc1)N1CCCC1`, the Potency result is “inactive”.

As for `O=C(Nc1nnc(CCOCCOCCc2nnc(NC(=O)c3ccco3)s2)s1)c1ccco1`, the Potency entry was “inactive”.

Take `Cc1ccc(NC(=O)c2nc(S(=O)(=O)Cc3cccc(C)c3)ncc2Cl)cc1`: the Potency is 0.651 µM (active).

As for `COc1ccc(-c2[nH]nc(-c3ccccc3)c2-c2nc3ccccc3[nH]2)cc1`, the Potency result is “inactive”.

For `O=C(Cc1ccc(Br)cc1)N1CCN(c2ccccn2)CC1`, the Potency result is “inactive”.

For `CC(NS(=O)(=O)c1ccc(Cl)cc1)C(=O)Nc1ccc2c(c1)OCCO2` (stereo not given), the Potency entry is “inactive”.

As for `O=C(NC(=S)Nc1ncccn1)c1ccccc1Br`, the Potency entry was “inactive”.

Take `COc1ccc(-n2ncc3c(N4CCCc5ccccc54)ncnc32)cc1`: the Potency entry was “inactive”.

Turning to `O=S(=O)(c1cccc(Cn2nnc(-c3ccc(F)cc3)n2)c1)N1CCOCC1`, the Potency was 20.6 µM (active).

As to `CC(C)(C)N1C(=O)[C@H]2[C@@H](c3ccc(Br)cc3)N3C(=O)N(c4cccc(Cl)c4)C(=O)[C@@]3(C)[C@H]2C1=O`, the Potency entry is “inactive”.

Regarding `CCCCCCCCc1c(O)nc(-n2[nH]c(C)c(CCO)c2=O)[nH]c1=O`, the Potency result is “inactive”.

On to `COc1ccc(/C=N/S(=O)(=O)c2ccccc2)cc1OC`, for which the Potency entry is “inactive”.

With `CC[C@@H](C)[C@H](NC(=O)CCc1c(C)c2cc3c4c(oc3c(C)c2oc1=O)CCCC4)C(=O)O`, the Potency result is “inactive”.

With `Cc1ccc2c(CSc3nncs3)cc(=O)oc2c1`, the Potency entry was “inactive”.

`CCN(CC)c1ccc(/C=C/c2c(C)cnc3ccc(C)cc23)cc1`: the Potency is 20 µM (active).

Take `Cc1ccc2c(=O)c(C(=O)c3cccc(Cl)c3)cn(CC(=O)NCc3ccccc3)c2n1`: the Potency entry is “inactive”.

In the case of `CC(=O)N1CCN(Cc2cc(=O)oc3cc(C)ccc23)CC1`, the Potency entry is “inactive”.

Turning to `CCCNC(=O)C1(C)CCCN(C(=O)c2cccc(OC(C)=O)c2C)C1` (stereo not given), the Potency entry was “inactive”.

`O=C(NC1CCN(Cc2ccccc2)CC1)c1ccc(Oc2cc(Cl)cc(Cl)c2)o1`: the Potency is 18.4 µM (active).

Regarding `CN1CCN(C(=O)c2ccc(-c3ccc(Br)cc3)o2)CC1`, the Potency result was “inactive”.

In the case of `CC(=O)c1c(C)[nH]c(C(=O)COc2ccc3c(C)cc(=O)oc3c2)c1C`, the Potency is 20.6 µM (active).

For the compound `CC1=C(C(=O)Nc2ccccc2)C(c2cccs2)C(C#N)=C(SCC#N)N1` (stereo not given), the Potency is 7.31 µM (active).

As to `Fc1cccc2ncnc(OCc3ccccc3)c12`, the Potency entry was “inactive”.

With `CCCOc1ccc(Cc2c(O)nc(SC)[nH]c2=O)cc1C`, the Potency result is “inactive”.

As to `CC(C)(C)NC(=O)C(CCc1ccccc1)n1c(=O)c(-c2ccccc2)nc2ccccc21` (stereo not given), the Potency is 2.91 µM (active).

With `CCOc1ccc(-c2nnn(CC(=O)N3CCN(c4ccc(F)cc4)CC3)n2)cc1OCC`, the Potency result is “inactive”.

For `Cn1nc(-c2ccccc2)c2cc([N+](=O)[O-])ccc21`, the Potency entry was “inactive”.

With `COCCN(C(=O)CCC(=O)Nc1nccs1)C(C(=O)NC(C)(C)C)c1ccc(Cl)cc1` (stereo not given), the Potency entry is “inactive”.

`COc1ccc(/C=C2/CCCc3ccccc3C2=O)cc1`: the Potency is 5.8 µM (active).

On to `CCOc1ccc(-n2c(O)c(/C=N/Nc3nc(C)cc(C)n3)c3ccccc3c2=O)cc1`, for which the Potency is 3.26 µM (active).

For the compound `CCCCNc1c(-c2cccc(Sc3ccc(OC)cc3)c2)nc2ccccn12`, the Potency is 20.6 µM (active).

For the compound `O=C(NCCc1ccc(F)cc1)c1n[nH]c2ccccc12`, the Potency result is “inactive”.

For the compound `O=C(CN1C(=O)NC2(CCCCCC2)C1=O)NC1CC1`, the Potency result is “inactive”.

`CC1=C(C(N)=O)C(c2sccc2C)n2nnnc2N1` (stereo not given): the Potency entry is “inactive”.

Take `COCCCn1c(SCC(=O)NC2CCCC2)nnc1-c1ccccc1`: the Potency entry is “inactive”.

With `CC(C)C(NC(=O)C1CCC(C(C)(C)C)CC1)C(=O)NCCCN1CCCCC1` (stereo not given), the Potency result was “inactive”.

Take `CC(C)N1CCc2c(sc(NC(=O)Cc3ccccc3)c2C#N)C1`: the Potency entry is “inactive”.

Regarding `CCC(C)(C)NC(=O)CN(Cc1cccs1)C(=O)CNS(=O)(=O)c1ccc(F)cc1`, the Potency result is “inactive”.

`CCn1c(-c2ccoc2C)n[nH]c1=S`: the Potency result was “inactive”.

On to `CCCS(=O)(=O)N1CCCC(C(=O)NCc2ccco2)C1` (stereo not given), for which the Potency result is “inactive”.

In the case of `Nc1nnc(SCC(=O)NCC(=O)Nc2ccc(F)c(F)c2F)s1`, the Potency entry was “inactive”.

Consider `O=C(CSc1nc(=O)n(Cc2cccnc2)c2c1CCC2)Nc1ccc(F)cc1F`, for which the Potency entry is “inactive”.

Turning to `COC(=O)c1ccc2c(c1)S(=O)(=O)NC2C` (stereo not given), the Potency entry was “inactive”.

On to `Cc1ccc(/C=N/NC(=O)CSc2nc3ccccc3o2)cc1`, for which the Potency was 23.1 µM (active).

On to `COc1ccc(S(=O)(=O)N(C)CC(=O)NCCCN2CCOCC2)cc1Cl`, for which the Potency entry is “inactive”.

With `NC(=O)N1CCCC1C(=O)Nc1ccc(Cl)c(Cl)c1` (stereo not given), the Potency entry is “inactive”.

As to `COc1ccc(S(=O)(=O)N2CCOCC2)c(C)c1C`, the Potency result is “inactive”.

`COc1cc(NS(=O)(=O)c2ccc(N=Cc3c(C)[nH]n(-c4ccccc4)c3=O)cc2)nc(OC)n1`: the Potency result is “inactive”.

Consider `O=C(C[n+]1ccccc1)N/N=C/c1ccc(O)cc1`, for which the Potency result is “inactive”.

Take `OCC1(CCOc2ccccc2)CCN(Cc2cn[nH]c2-c2ccccc2)CC1`: the Potency entry was “inactive”.

With `Cc1ccc(C)c(S(=O)(=O)n2nc(C)c(S(=O)(=O)N3CCC(C)CC3)c2C)c1`, the Potency entry is “inactive”.

In the case of `CC(C)Cc1nnc(NC(=O)CCNC(=O)c2ccccc2Cl)s1`, the Potency entry is “inactive”.

In the case of `CCNC(=S)NNC(=O)C1CCN(Cc2ccccc2)CC1`, the Potency entry is “inactive”.

Regarding `COC(=O)CNC(=O)C(CCSC)NC(C)=O` (stereo not given) (HELM PEPTIDE1{[ac].[CSCCC(N[*:1])C(=O)[*:2]].G.[CO[*:1]]}$$$$V2.0), the Potency result was “inactive”.

Take `O=C(CN1CCCC1)N1CCN(c2ccccc2)CC1`: the Potency entry was “inactive”.

For `O=C(/C=C/c1cccc(F)c1)NC1CC1`, the Potency entry was “inactive”.

`Cc1ccccc1Nc1nnc(C)c(=O)[nH]1`: the Potency result was “inactive”.

Regarding `COCc1c(C(=O)OCc2c(C)noc2C)oc2ccccc12`, the Potency entry is “inactive”.

Consider `COc1ccccc1CNC(=O)CS(=O)(=O)c1cccc2nsnc12`, for which the Potency result was “inactive”.

Consider `CCCOc1ccc(F)cc1-c1cc(C(=O)Nc2ccc(F)c(Cl)c2)[nH]n1`, for which the Potency was 16.4 µM (active).

As for `CC(C)(Oc1ccc(Cl)cc1)C(=O)OCC(=O)NCCc1ccc(S(N)(=O)=O)cc1`, the Potency entry was “inactive”.

Regarding `C=CCSc1nnc(NC(=O)c2ccc(NC(C)=O)cc2)s1`, the Potency result was “inactive”.

As to `CN(Cc1cccnc1)C(=O)c1cc(COc2ccc3ncccc3c2)on1`, the Potency is 8.2 µM (active).

Take `O=C(NCc1nnnn1-c1ccc(Cl)cc1)c1ccc2c(c1)OCO2`: the Potency entry is “inactive”.

Regarding `O=C(O)c1ccc(/C=C2\SC(=S)N(NC(=O)c3ccc(Br)cc3)C2=O)cc1`, the Potency result was “inactive”.

On to `O=C(/C=C/c1cc2c(cc1Br)OCO2)NCc1ccc(Cl)cc1`, for which the Potency entry is “inactive”.

Take `Cc1cccc2cc(CN(C(=O)c3cccs3)c3ccccc3)c(=O)[nH]c12`: the Potency result was “inactive”.

As for `CN(C)C(=O)N=NC(=O)N(C)C`, the Potency was 9.2 µM (active).

On to `Cc1ccc2nc(C)cc(N/N=C/c3ccc(F)cc3)c2c1`, for which the Potency result was “inactive”.

Turning to `O=C(O)CC12CC3CC(C1)CC(n1ncc(NCc4ccc(F)cc4)c(Cl)c1=O)(C3)C2`, the Potency entry is “inactive”.

As to `CCOc1ccc(N(CC(=O)NCC2CCCO2)S(=O)(=O)c2ccc(C)cc2)cc1` (stereo not given), the Potency entry is “inactive”.

In the case of `COc1ccccc1NC(=O)C1CCCN1S(=O)(=O)c1ccc(Cl)cc1` (stereo not given), the Potency is 16.4 µM (active).

Regarding `CCn1c(C(C)C)n[nH]c1=S`, the Potency entry is “inactive”.

Regarding `CN(C(=O)CSc1nnnn1-c1ccccc1)C1CCCCC1`, the Potency result was “inactive”.

Turning to `CC(C)CCNC(=O)C1CCC(CNc2c(N3CCC(C)CC3)c(=O)c2=O)CC1` (stereo not given), the Potency result is “inactive”.

Regarding `COC(=O)[C@]1(C)N[C@H](CN(C)C(=O)c2ccc(C(C)(C)C)cc2)[C@@H]2C(=O)N(C)C(=O)[C@@H]21`, the Potency result is “inactive”.

As for `CCC(c1nnnn1Cc1ccco1)N(Cc1cc2cc(OC)ccc2[nH]c1=O)C1CCCCC1` (stereo not given), the Potency was 23.1 µM (active).

On to `CC(=O)CSc1nc(CCc2ccccc2)c(C#N)c(=O)[nH]1`, for which the Potency result was “inactive”.

Regarding `Cc1cccc(-n2ccnc2SCC(=O)Nc2cccc3ccccc23)c1C`, the Potency is 16.4 µM (active).

Take `Cc1ccc(C(=O)NCC2CCCO2)o1` (stereo not given): the Potency result was “inactive”.

Turning to `COC(=O)Nc1ccc(S(=O)(=O)N2CCN(CCN3C(=O)C4C5C=CC(C5)C4C3=O)CC2)cc1` (stereo not given), the Potency result is “inactive”.

Turning to `CC(=O)Nc1ccc(S(=O)(=O)Nc2cc(C)cn(Cc3ccc(C)cc3)c2=O)cc1`, the Potency was 11.6 µM (active).

As to `COc1ccc(Cn2ccnc2SCC(=O)Nc2ccc3c(c2)OCO3)cc1`, the Potency result was “inactive”.

`Cc1cccc(N2CCN(C(=O)c3cc4c(=O)oc5ccccc5c4s3)CC2C)c1` (stereo not given): the Potency result is “inactive”.

For the compound `CCC(C)(C)n1nnnc1C(c1cccs1)N1CCN(c2nc3ccccc3s2)CC1` (stereo not given), the Potency was 15.8 µM (active).

For `Cn1cccc1/C=C1\SC(=O)N(CC(=O)Nc2ccc(F)cc2)C1=O`, the Potency result is “inactive”.

For `O=[N+]([O-])c1cc2ccccc2nc1-c1ccccc1`, the Potency entry is “inactive”.

Regarding `O=[N+]([O-])c1cccc(/C([O-])=C(/C(=S)Nc2ccccc2F)[n+]2ccccc2)c1`, the Potency result was “inactive”.

Turning to `CC1(C)Cc2c(sc3nc4n(c(=N)c23)CCCCC4)CO1`, the Potency result was “inactive”.

Turning to `COc1cccc(NC(=O)C2CCN(c3cc(C)nc4c(-c5ccc(Cl)cc5)c(C)nn34)CC2)c1`, the Potency result was “inactive”.

On to `COc1cc(CNCCSc2nnnn2C)ccc1OCc1ccc(Cl)cc1Cl`, for which the Potency is 23.1 µM (active).

Consider `CC(=O)c1cc(-c2ccccc2)n(CC(=O)NC2CCCCC2)c1C`, for which the Potency result was “inactive”.

`CC(C)N=C1CCCC1C(=S)SSC(=S)C1CCCC1=NC(C)C` (stereo not given): the Potency was 0.164 µM (active).

On to `O=C1CCC/C(=N\NC(=O)NC2CCCCC2)C1`, for which the Potency entry is “inactive”.

`CS(=O)(=O)Nc1ccc(C(=O)N2CCCC2)cc1`: the Potency result is “inactive”.

Take `CCCNC(=O)N1CCN(C(=O)NCCC)CC1`: the Potency entry is “inactive”.

As for `Cc1ccc(CN(C)C[C@@H]2OCc3cnnn3CCCC(=O)N([C@@H](C)CO)C[C@H]2C)cc1`, the Potency result was “inactive”.

In the case of `OCC[C@H]1C[C@H](O)[C@@H](O)[C@]2(CCc3ccccc3O2)O1`, the Potency entry was “inactive”.

For `CC(C)CNc1ncnc2c1nnn2C`, the Potency result was “inactive”.

For `Cc1cc(C(=O)OCC(=O)Nc2ccccc2Cl)c(C)o1`, the Potency entry is “inactive”.

The values above are taken from PubChem BioAssay AID686978 (National Center for Advancing Translational Sciences (NCATS), 2013).
